{"source": "PubChem BioAssay AID652175", "about": "(National Center for Advancing Translational Sciences (NCATS), 2013)", "note": "Results filed as inconclusive are left out. A number with no mark means an inactive call. Calls of active or inactive are those of the source. Calls follow the shape of the dose curve; as a rule, active = well fitted inhibition curve with a large enough effect; inconclusive = small, poorly fitted or top-dose-only effect; inactive = no such curve, though single readings can be large or run the other way."}
{"assay": "qHTS Assay for Lipid Storage Modulators: S3 Assay against Probe and Analogs", "settings": "Drosophila S3 cells, BODIPY lipid droplet fluorescence, 18-24 h, oleic acid added to induce droplets; series mostly up to 46.1 µM; activity, negative = lipid storage inhibition: at the top concentration", "text": "Storing lipids as a reservoir for energy or the anabolism of elementary metabolites is a common feature of probably all cells and is conserved from bacteria to humans. The universal cellular lipid storage organelle is the so-called lipid storage droplet (LD). Although ubiquitous, LDs share a simple structure composed of a hydrophobic core that harbors the storage lipids, which is shielded by a droplet-specific phospholipid monolayer to which proteins are attached. The current model of LD biogenesis involves an incorporation of the lipid core into the membrane leaflets of the endoplasmic reticulum (ER) followed by a subsequent budding-like maturation of a LD, which ultimately pinches off. Once released, LD volume can increase by localized lipogenesis or fusion of existing droplets. Storage lipids are re-mobilized enzymatically by lipase activity. Lipase regulation in the adipocyte is heavily studied and involves multiple components including catecholamine signaling, the LD-associated proteins Perilipin and comparative gene identification-58 (CGI-58) and at least two lipases named hormone sensitive lipase (HSL) and adipocyte triglyceride lipase (ATGL). LD regulation outside of the adipocyte is poorly understood and only few components are known. However, there is an urgent need to learn more about ectopic fat depots as mislocalized storage of lipids, for example in the liver or muscle, is an eminent health problem associated with insulin resistance or the metabolic syndrome. We developed a laser-scanning cytometer assay to enable 1,536-well screening and combined the results of the small molecules screen with an RNAi database based on lipid storage. In this assay we tested analogs of the probe against the original qHTS assay, which involved drosophila melanogaster cells (S3), to see if these small molecules could disrupt lipid storage. NIH Molecular Libraries Probe Production Centers Network [MLPCN] NIH Chemical Genomics Center [NCGC] MLPCN Grant: MH085686 Assay Submitter (PI): Mathias Beller, Max-Planck-Institut fur Biophysikalische Chemie\nqHTS was performed with embryonic Drosophila S3 cells (Bloomington Drosophila Genomics Resource Center [DGRC]). We dispensed 4 uL of cells at 1.25 x 10^6 cells/mL into LoBase Aurora COC 1,536-well plates (black walled, clear bottom) with a bottle-valve solenoid-based dispenser (Aurora) to obtain 5,000 cells/well. Triacsin C (Sigma-Aldrich T-4540), an inhibitor of long-chain fatty acyl CoA synthetase that blocks synthesis of triglycerides, was used as a positive control for lipid under-storage. A total of 23 nL of compounds dissolved in DMSO at different concentrations were transferred to the assay plates using a Kalypsys pin tool equipped with a 1,536-pin array containing 10-nL slotted pins (FP1S10, 0.457-mm diameter, 50.8 mm long; V&P Scientific). The final DMSO concentration was 0.46%. One microliter of oleic acid at 400 uM (Calbiochem, #4954) was added to induce lipid droplet formation in the cells, and the plates were lidded with stainless steel rubber gasket lined lids containing pinholes. After 18-24 h incubation at 25 0C and 95% humidity, 4 uL of the BODIPY lipid dye 493/503 (1:2000, Molecular Probes) and the Cell Tracker Red CMTPX dye (Life Technologies, # 34552) were added to the wells to stain lipid droplets and enumerate cell number, respectively. Fluorescence was detected by excitation of the fluorophores with a 488-nm laser on an Acumen Explorer (TTP Lab Tech). The total intensity in channel 1 (500-530 nm) reflected lipid droplet accumulation. Cells were detected using channel 3 (575-640 nm) with 5-um width and 100-um depth filters. The ratio of the total intensity in PMT channel 1 over total intensity of channel 3 was also calculated. Percent activity was computed relative to an internal control (100% inhibited lipid droplet deposition due to the presence of 20 uM Triacsin C), which was added to 32 wells/plate."}
{"smiles": "CCOc1ccc(CCN(C)C(=O)c2cc3sccc3n2Cc2ccccc2)cc1OCC", "Potency": "0.469 µM (active)"}
{"smiles": "CCOc1ccc(CCNC(=O)c2cc3sccc3n2Cc2ccccn2)cc1OCC", "Potency": "0.0296 µM (active)"}
{"smiles": "O=C(NC1CCCc2c1cnn2-c1ccc(F)cc1F)c1ccc(C2(C(F)(F)F)N=N2)cc1", "note": "(stereo not given)", "Potency": "7.43 µM (active)"}
{"smiles": "Cc1cn(-c2cc(NC(=O)c3ccc(C)c(Nc4nccc(-c5cccnc5)n4)c3)cc(C(F)(F)F)c2)cn1", "activity, negative = lipid storage inhibition": "110%"}
{"smiles": "O=C(NC1CCCc2c1cnn2-c1ccc(O)cc1)c1ccccn1", "note": "(stereo not given)", "Potency": "0.0012 µM (active)"}
{"smiles": "COc1cc(C)c(Sc2cnc(NC(=O)c3ccc(CNC(C)C(C)(C)C)cc3)s2)cc1C(=O)N1CCN(C(C)=O)CC1", "note": "(stereo not given)", "activity, negative = lipid storage inhibition": "120%"}
{"smiles": "O=C(Nc1cccc2nn(-c3ccc(F)cc3)cc12)c1ccccn1", "activity, negative = lipid storage inhibition": "193%"}
{"smiles": "O=C(Nc1ccccc1-c1cn2c(CN3CCNCC3)csc2n1)c1cnc2ccccc2n1", "activity, negative = lipid storage inhibition": "-100%"}
{"smiles": "COc1nc(-c2ccc3c(c2)OCO3)n(-c2ccc(NC(=O)CSc3ccccc3)cc2)n1", "activity, negative = lipid storage inhibition": "43.3%"}
{"smiles": "CCOc1ccc(CCNC(=O)c2cc3ccccc3n2Cc2ccc(Cl)c(F)c2)cc1OCC", "Potency": "0.0059 µM (active)"}
{"smiles": "CCOc1ccc(CCNC(=O)C2CCCCC2)cc1OCC", "activity, negative = lipid storage inhibition": "66.7%"}
{"smiles": "Cc1cccc(-c2ccc3ncnc(NCc4cccc(F)c4)c3c2)c1", "activity, negative = lipid storage inhibition": "-96.7%"}
{"smiles": "CCOc1cc(F)c(CCNC(=O)c2cc3sccc3n2Cc2ccccc2)cc1OCC", "Potency": "0.0033 µM (active)"}
{"smiles": "O=C(c1cc2sccc2n1Cc1ccccc1)N(CCc1ccc(O)c(O)c1)Cc1ccccc1", "activity, negative = lipid storage inhibition": "167%"}
{"smiles": "CCOc1ccc(CCNC(=O)c2cc3sccc3n2Cc2ccccc2)cc1OCC", "Potency": "0.0042 µM (active)"}
{"smiles": "CCOc1ccc(CCNC(=O)c2cc3ccccc3o2)cc1OCC", "activity, negative = lipid storage inhibition": "23.3%"}
{"smiles": "CC1(C)CCC(c2ccc(Cl)cc2)=C(CN2CCN(c3ccc(C(=O)NS(=O)(=O)c4ccc(N[C@H](CCN5CCOCC5)CSc5ccccc5)c(S(=O)(=O)C(F)(F)F)c4)cc3)CC2)C1", "Potency": "0.526 µM (active)"}
{"smiles": "O=C(Cc1ccccc1)NC1CCCc2c1cnn2-c1ccc(F)cc1F", "note": "(stereo not given)", "activity, negative = lipid storage inhibition": "30%"}
{"smiles": "CCOc1ccc(CCNC(=O)c2csc(Br)n2)cc1OCC", "activity, negative = lipid storage inhibition": "140% [at 38.8 µM]"}
{"smiles": "CCOC(=O)C1CCN(C(=O)C2(NC(=O)Nc3ccc(F)cc3F)CCCCC2)CC1", "activity, negative = lipid storage inhibition": "-100%"}
{"smiles": "CCOc1ccc(CCNC(=O)c2cc3sccc3n2Cc2ccc(Cl)c(F)c2)cc1OCC", "Potency": "0.0059 µM (active)"}
{"smiles": "Cc1cc2c(cc1C1(c3ccc(C(=O)O)cc3)CC1)C(C)(C)CCC2(C)C", "activity, negative = lipid storage inhibition": "53.3%"}
{"smiles": "O=C(O)c1cccc(-c2noc(-c3ccccc3F)n2)c1", "activity, negative = lipid storage inhibition": "33.3%"}
{"smiles": "CCOc1ccc(CCNC(C)=O)cc1OCC", "activity, negative = lipid storage inhibition": "-23.3%"}
{"smiles": "CCOc1ccc(CCNC(=O)c2ccc3ccccc3n2)cc1OCC", "activity, negative = lipid storage inhibition": "30% [at 38.8 µM]"}
{"smiles": "CCOc1ccc(CCNC(=O)c2ccccn2)cc1OCC", "activity, negative = lipid storage inhibition": "180%"}
{"smiles": "CCOc1ccc(CCNC(=O)Cc2ccccc2)cc1OCC", "activity, negative = lipid storage inhibition": "46.7%"}
{"smiles": "Cc1cc(SCc2sc(-c3ccc(C(F)(F)F)cc3)nc2C)ccc1OCC(=O)O", "activity, negative = lipid storage inhibition": "73.3%"}
{"smiles": "O=C(NC1CCCc2c1cnn2-c1cccc(O)c1)c1ccccn1", "note": "(stereo not given)", "Potency": "0.0418 µM (active)"}
{"smiles": "O=C(O)CCc1ccc(NCc2cccc(Oc3ccccc3)c2)cc1", "activity, negative = lipid storage inhibition": "70%"}
{"smiles": "CCOC(=O)C1CCN(C(=O)C(C)(C)NC(=O)Nc2ccc3ccccc3c2)CC1", "Potency": "4.69 µM (active)"}
{"smiles": "O=C(NCCc1ccc(O)c(O)c1)c1cc2sccc2n1Cc1ccccc1", "activity, negative = lipid storage inhibition": "26.7%"}
{"smiles": "CCOc1ccc(CCNC(=O)C2(c3ccccc3)CC2)cc1OCC", "activity, negative = lipid storage inhibition": "177%"}
{"smiles": "COc1cccc(-n2ncc3c2CCCC3NC(=O)c2ccccn2)c1", "note": "(stereo not given)", "Potency": "0.0037 µM (active)"}
{"smiles": "C[C@@H](NCCCc1cccc(C(F)(F)F)c1)c1cccc2ccccc12", "activity, negative = lipid storage inhibition": "-103%"}
{"smiles": "CCOc1ccc(CCNC(=O)c2ccc(C3(C(F)(F)F)N=N3)cc2)cc1OCC", "activity, negative = lipid storage inhibition": "-76.7%"}
{"smiles": "CCn1c(C(=O)NCCc2ccc(OC)c(OC)c2)cc2sccc21", "activity, negative = lipid storage inhibition": "-46.7%"}
{"smiles": "CCOC(=O)C1CCN(C(=O)C(C)(C)NC(=O)Nc2ccc(CN3CCOCC3)cc2)CC1", "activity, negative = lipid storage inhibition": "-33.3%"}
{"smiles": "CC(C)(C)OC(=O)NCCOCCOCCOCCn1ncc2c1CCCC2NC(=O)c1ccccn1", "note": "(stereo not given)", "activity, negative = lipid storage inhibition": "-103%"}
{"smiles": "O=C(NC1CCCc2c1cnn2CCO)c1ccccn1", "note": "(stereo not given)", "activity, negative = lipid storage inhibition": "-100%"}
